Holding throughout (assay): NCI-60 one-dose screen, 48 h (100 = growth as untreated, 0 = no growth, -100 = all killed)
Conditions in all cases: 10 µM unless noted

Experiment [1] concerns DU-145 prostate.
The test system of experiment [2] is K-562 leukemia.
The test system of experiment [3] is MALME-3M melanoma.
The subject of experiment [4] is MDA-MB-231 breast.
In experiment [5] the test system is RXF 393 renal.
For experiment [6], the system named is SF-268 CNS.
The subject of experiment [7] is SF-295 CNS.
The test system of experiment [8] is SF-539 CNS.
Experiment [9] has as its system UACC-257 melanoma.
For experiment [10], the system named is M14 melanoma.
Experiment [11] concerns HCT-15 colon.
Experiment [12] concerns HT29 colon.
Experiment [13] has as its system SNB-75 CNS.
Experiment [14] has as its system SNB-19 CNS.
Experiment [15] has as its system U251 CNS.
Experiment [16] relates to PC-3 prostate.
Experiment [17] concerns SK-MEL-5 melanoma.
Experiment [18] deals with UACC-62 melanoma.
Experiment [19] has as its system LOX IMVI melanoma.
Experiment [20] deals with SK-MEL-28 melanoma.

This note sets out measurements from PubChem BioAssay (NCI).

The structures appear in SMILES notation. This is part of a sample that, as a whole, favours compounds with a hit. Of some 83,000 tested, about 20% had one in any assay.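 Single-dose data. Exposure time 48 hours. Values below 10 considered active.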 Unmarked numbers belong to inactive results. Activity calls are given as the source filed them.

For `COC(=O)Nc1nc2ccc(C(=O)c3ccc(N(C)C4COC4)cc3)cc2[nH]1`, the growth in experiment [1] was 12.7%; in [2], 7.83% (active); in experiment [3] it was 53.8%; in [4], 37.8%; in experiment [5], 22.1%; in [6], 41.5%. The growth in experiment [7] is 13.3%; in experiment [8], -7% (active); in experiment [9], 44.4%; in [10] it was 3.69% (active); in experiment [11], 12.4%; in [12], 0.909% (active). Besides, the growth in experiment [13] was 16.4%; in experiment [14], 26.9%; in experiment [15], 17.2%; in experiment [16], 24.2%; in experiment [17], 3.76% (active); in experiment [18] it was 34.3%. Further, the values for the growth in experiment [19] and in experiment [20] were 20.4% and 56.9%, respectively.

Regarding `N[C@@H]1CCCN(c2c(/C=C3\SC(=O)NC3=O)cccc2-c2ccccc2)C1`, the growth is 70.4% in experiment [1]; 33.1% in experiment [2]; 55.6% in experiment [3]; 55.8% in experiment [4]; 54.6% in [5]; 43% in experiment [6]. Also, the growth in experiment [7] was 5.44% (active); in [8], -24.7% (active); in [9], 44.7%; in [10], 54.3%; in experiment [11] it was 63.9%; in [12], 55%. Also, the growth in [13] is -14.1% (active); in experiment [14], 1.97% (active); in experiment [15], 13.9%; in experiment [16], 47.5%; in experiment [17], 55%; in experiment [18] it was 62.2%. Besides, the growth is 72.6% in experiment [19] and 73.8% in experiment [20].

Consider `C/C(=C(/c1ccc(Cl)cc1)c1ccc(OCCN2CCCC2)cc1)c1ccccc1`, for which the growth in experiment [1] is 86.4%; in experiment [2], 6.72% (active); in [3], 62.4%; in experiment [4], 61.3%; in experiment [5], 66.6%; in [6], 87.9%. In addition, the growth in experiment [7] is 77.5%; in [8], 58.8%; in experiment [9], 44.7%; in [10], 28.3%; in experiment [11], 8.01% (active); in experiment [12], 4.46% (active). Further, the growth in experiment [13] was 86.1%; in experiment [14], 80.7%; in experiment [15] it was 63.9%; in [16] it was 64.5%; in [17], 14.9%; in experiment [18], 48.9%. Moreover, the growth in experiment [19] is 30.6%; in experiment [20], 62%.

With `COc1cccc2cc(-c3nc(C4CCC(C(=O)O)CC4)n4ncnc(N)c34)[nH]c12` (stereo not given), the growth is 19.2% in experiment [1]; 14% in experiment [2]; -12% (active) in [3]; 19.2% in experiment [4]; -23.8% (active) in experiment [5]; 16.2% in experiment [6]. For the same molecule, the growth in experiment [7] was -31.2% (active); in experiment [8], -25.6% (active); in experiment [9], -22.8% (active); in experiment [10], 4.34% (active); in experiment [11], 16.4%; in experiment [12], 14.3%. The growth in experiment [13] is -43.1% (active); in [14], 15.7%; in experiment [15] it was 9.1% (active); in experiment [16], 13.3%; in [17], -28.7% (active); in experiment [18], -32.2% (active). Also, the growth in experiment [19] is -4.84% (active); in [20], -9.6% (active).

`CCCCN1C(=O)c2cccc3c(-c4ccc5c(c4)ncn5C4CCCCC4)ccc(c23)C1=O`: the growth in experiment [1] was 101%; in [2] it was 86%; in experiment [3], 95.4%; in [4], 108%; in [5], 118%; in [6], 106%. Moreover, the growth in experiment [7] is 96.7%; in [8], 101%; in experiment [9], 103%; in [10], 92.1%; in [11], 106%; in experiment [12], 84.1%. For the same molecule, the growth in [13] is 92.3%; in experiment [14], 106%; in experiment [15] it was 98.3%; in experiment [16], 94.3%; in [17], 107%; in [18], 92.8%. Moreover, the values for the growth in [19] and in experiment [20] were 102% and 117%, respectively.

Take `CN(C)C[C@@H]1CCn2cc(c3ccccc32)C2=C(C(=O)NC2=O)c2cn(c3ccccc23)CCO1`: the growth in experiment [1] was 13.2%; in experiment [2], -58.7% (active); in [3] it was -70.5% (active); in [4] it was -35.8% (active); in experiment [5], -72.9% (active); in experiment [6] it was 36.6%. Also, the growth in [7] is 21%; in experiment [8], -93.2% (active); in experiment [9] it was -20.1% (active); in experiment [10] it was 3.4% (active); in experiment [11] it was -31.7% (active); in experiment [12], 0.848% (active). Further, the growth in [13] is -76.1% (active); in experiment [14], 15.3%; in experiment [15] it was -70.8% (active); in experiment [16], 0.163% (active); in experiment [17] it was 22.5%; in [18] it was 43%. Moreover, the growth in experiment [19] was -70.1% (active); in [20] it was -92.6% (active).

As for `CC/C(=C(/c1ccc(Cl)cc1)c1ccc(OCCN2CCCCC2)cc1)c1ccc(Cl)cc1`, the growth in [1] is 89.8%; in experiment [2], 26.2%; in experiment [3], 82.9%; in experiment [4], 94.3%; in [5], 96.6%; in experiment [6], 88%. Moreover, the growth in experiment [7] is 60.6%; in experiment [8], 87.8%; in experiment [9], 78.3%; in experiment [10], 76.6%; in [11], 57.1%; in experiment [12], 23%. Besides, the growth was 85.7% in experiment [13]; 85.7% in experiment [14]; 62.3% in experiment [15]; 63.7% in [16]; 86.9% in [17]; 97% in experiment [18]. The growth in [19] was 82.2%; in experiment [20], 98.5%.

On to `COc1cc(Nc2c(C#N)cnc3cc(OCCCN4CCN(C)CC4)c(OC)cc23)c(Cl)cc1Cl`, for which the growth in [1] was 46%; in experiment [2] it was 22.7%; in experiment [3], 1.06% (active); in experiment [4] it was 62.3%; in experiment [5], 59%; in experiment [6] it was 70.5%. For the same molecule, the growth is 83.7% in experiment [7]; 94.4% in experiment [8]; -8.01% (active) in experiment [9]; 13% in [10]; 57.5% in experiment [11]; 10.3% in [12]. For the same molecule, the growth in [13] was 87.6%; in experiment [14], 70.4%; in experiment [15], 65%; in experiment [16], 84.7%; in experiment [17] it was 62.5%; in experiment [18], 9.83% (active). Further, the growth in experiment [19] was 33.1%; in experiment [20] it was 19.3%.
